# A selection: hits, their analogues and other compounds. The true share with any hit is near 2%.
# NALP1 yeast inh: NALP1 inhibition. S. cerevisiae NALP1/ASC/caspase-1 growth, X-gal OD620, 72 h. inhibition, % at 10 µM. 0.61% of 280,000 active. AID 2071; in the data active = inhibition mostly above about 24%, no sharp cut-off; inactive = mostly below about 32%
# A3G deaminase: blocks human APOBEC3G single-stranded DNA deamination; Q9HC16; recombinant A3G, ssDNA deamination FAM/TAMRA fluorescence; inhibition, % at 20 µM; 0.28% of 330,000 active; AID 493012;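 active = inhibition of at least 40% at 20 µM, with no more than 30% in the related APOBEC3A deaminase screen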;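 also: plate controls were DMSO wells with A3G for no effect and wells lacking A3G enzyme for full effect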
# Fh CTSL1 inh: counter-screen for PFM18AAP inhibitors: inhibitors of F. hepatica cathepsin L1. 0.49% of 300,000 active. inhibition, % at 5.96 µM. recombinant F. hepatica cathepsin L1, Z-Leu-Arg-MCA fluorescence;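 active = inhibition above the mean of all tested compounds plus 3 SD, set per screening campaign, cut at about 17% in these data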;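 also: 0% = plate median of test compound wells and 100% = 1 µM Z-Phe-Ala-diazomethylketone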
# sPLA2-III inh: Blocks human group III sPLA2 activity. Q9NZ20. QFRET BODIPY PC-A2 liposome hydrolysis, fluorescence. inhibition, % at 12.2 µM. 0.56% of 370,000 active;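 active = inhibition above mean plus 3 SD of compounds lying within the high and low control bounds, cut at about 19% in these data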;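 also: 0% = median of test compound wells and 100% = no enzyme DMSO wells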
# APOBEC3A inh: blocks human APOBEC3A ssDNA deamination; P31941; recombinant A3A, FAM/TAMRA ssDNA deamination fluorescence; inhibition, % at 20 µM; 0.41% of 330,000 active;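 active = at least 40% inhibition at 20 µM here, with at most 30% in a related deaminase screen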;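 also: plate controls were A3A with DMSO for no effect and wells lacking A3A enzyme for full effect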
# Target sequence (P31941 whole entry, looked up): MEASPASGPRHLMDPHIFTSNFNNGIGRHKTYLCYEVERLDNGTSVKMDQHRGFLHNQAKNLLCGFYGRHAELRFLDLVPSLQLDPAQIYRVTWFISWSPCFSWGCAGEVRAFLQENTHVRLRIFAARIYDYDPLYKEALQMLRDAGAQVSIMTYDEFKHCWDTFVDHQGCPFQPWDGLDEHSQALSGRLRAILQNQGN
# hGIII sPLA2 conf: human GIII-sPLA2 inhibition, confirmation. shares compounds with sPLA2-III inh. recombinant hGIII-sPLA2, BODIPY PC-A2 QFRET fluorescence. inhibition, % at 12.2 µM. 34% of 2,000 active;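 active = mean inhibition across triplicates above the hit cutoff set in the earlier primary screen, cut at about 19% in these data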;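 also: 0% = enzyme with DMSO and 100% = DMSO wells lacking enzyme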
# BODIPY interf: optically interferes with 535nm fluorescence in sPLA2 counter-screen; AID 743282; BODIPY FL product fluorescence interference, QFRET; inhibition, % at 12.2 µM; 8.5% of 2,000 active; shares compounds with sPLA2-III inh;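 active = average inhibition above the solvent-only control mean plus 3 SD, cut at about 6% in these data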;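 also: 0% = DMSO with substrate plus product and 100% = DMSO with substrate alone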
# Active calls of the source: *; / = no result given.
SMILES,NALP1 yeast inh,A3G deaminase,Fh CTSL1 inh,sPLA2-III inh,APOBEC3A inh,hGIII sPLA2 conf,BODIPY interf
OC[C@H]1CC[C@@H]2O[C@H](CCc3ccc(-c4ccc(F)cc4)cc3)[C@@H](n3cc(C4CC4)nn3)C[C@@H]2O1,/,/,/,-8,/,/,/
CN(C)c1cccc(-c2cnc(N3CCC(C(N)=O)CC3)nc2)c1,/,/,/,2,/,/,/
N#Cc1ccc(C(=O)Nc2nc3ccccc3[nH]2)cc1,7,-7,0,23*,-3,19,0
O=C(CSc1nnc(-c2cccnc2)n1-c1ccccc1)Nc1ccc(OCc2ccccc2)cc1,/,/,/,-32,/,/,/
CCOC(=O)CCC(NC(=O)CCCC(=O)NC(CCC(=O)OCC)C(=O)OCC)C(=O)OCC (centres undefined),18,-6,-1,22*,-7,1,-6
O=C1NC(=S)N/C1=C\c1cccc([N+](=O)[O-])c1,-7,-7,-2,20*,-2,-2,-3
CCc1ccccc1NC(=S)NC1CC2CCC(C1)N2Cc1ccco1 (centres undefined),9,-6,0,21*,-6,14,-8
COc1ccc(OC)c(N(CC(=O)N2CCCC2)S(=O)(=O)c2ccccc2)c1,10,4,-1,5,3,/,/
O=C(CN(C(=O)OCC1c2ccccc2-c2ccccc21)[C@@H](Cc1ccccc1)C(=O)O)OCc1ccc(C(=O)NCc2ccccc2)cc1,/,/,/,-39,/,/,/
N#C/C(=C\c1ccc2c(c1)OCCO2)C(=O)NC1CCCCC1,35,1,10,24*,4,1,-11
COc1ccc(C(=O)NC(=S)NNC(=O)c2ccncc2)cc1Br,/,-7,/,29*,-5,26*,4
COc1ccc2c(C)cc(N3CCCCCC3)nc2c1,16,-9,0,-1,-5,/,/
Cn1c2ccccc2c(=O)c2c(=O)n(C3CCCCC3)c(-c3ccco3)nc21,42,-6,6,28*,-4,12,-42
O=C(NCCCN1CCCC1=O)c1ccc(CNS(=O)(=O)c2ccc(F)cc2)cc1,-3,-4,-1,72*,-5,-1,-10
C=CCN1C(=O)[C@H](CC(=O)NCc2ccc(OC)c(OC)c2)[C@@]2(C(=O)OCC)CCCC=C12,/,/,/,0,/,/,/
COc1ccc2c(c1)C1C=CCC1C(c1cc3c(cc1Br)OCO3)N2 (centres undefined),1,-6,-3,20*,-2,34*,8.9*
CCCCCCCCN1C(=O)[C@@H](CC(=O)NCCc2ccccc2OC)C[C@@]2(C(=O)OC)C1=C[C@H](COCc1ccccc1)O[C@@H]2C,/,/,/,-14,/,/,/
CC(C)(C)c1cc(C(=O)N/N=C/c2ccccc2O)n(-c2ccccc2)n1,22,0,0,28*,2,-4,-19
CN(C)c1ccc(/C=N/NC(N)=S)cc1[N+](=O)[O-],21,-15,19*,21*,1,20*,-2
N#C[C@@H]1N[C@H](CO)[C@@H]1c1ccccc1,/,/,/,2,/,/,/
COC(=O)[C@]12CCCCC=C1N(Cc1ccc(OC)cc1)C(=O)[C@@H]2CC(=O)NCc1ccc(C)o1,/,/,/,-16,/,/,/
O=C(CSc1nnc(-c2ccco2)n1-c1ccc(Cl)cc1)Nc1ccc(S(=O)(=O)Nc2nccs2)cc1,/,/,/,-35,/,/,/
C=CCN(CC#CC1=CCCCC1)Cc1ccc(OC)cc1OC,/,/,/,1,/,/,/
COC(=O)CCCn1cc(CN2CC(N3CCN(C4CCN(C)CC4)CC3)CS2(=O)=O)nn1 (centres undefined),/,/,/,15,/,/,/
CN1CCN(CC(O)COc2ccc(C(=O)O)cc2)CC1 (centres undefined),-1,-4,-4,19*,-4,6,-6
CC(=O)c1ccc(NC(=O)NC2CCCCN(Cc3ccc(Cl)cc3)C2=O)cc1 (centres undefined),/,/,/,-17,/,/,/
Cc1cccc(C)c1NC(=O)C(c1ccc(-c2ccccc2)cc1)n1c(=O)c(-c2ccco2)nc2ccccc21 (centres undefined),/,/,/,20*,/,13,-12
COC(=O)c1c(C)cc(C)n2c1nc1ccccc12,6,-4,3,22*,1,6,-6
O=S(=O)(NC1CC2CCC1C2)c1ccc2c(c1)OCCO2 (centres undefined),16,-3,1,-7,-3,/,/

# Assay outcomes as filed in PubChem BioAssay.
